EWS-Fli block – inhibitors of EWS/Fli oncoprotein transcriptional activity; A673 NR0B1-luciferase reporter, viability-normalised; inhibition, % at 12.6 µM; hit rate 0.67% among 350,000;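 active = mean inhibition of at least 50% after viability correction, with every replicate also passing that limit; inconclusive = mean reaches 50% but only one of two replicates passes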;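 note: firefly luciferase signal divided by Alamar Blue viability fluorescence both relative to DMSO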
EBV LMP1 NFkB – inhibitors of Epstein-Barr LMP1-induced NF-kappaB reporter. LMP1-induced NF-kappaB luciferase reporter cells, luminescence. inhibition, % at 12.5 µM. hit rate 0.69% among 350,000; in the data active = inhibition above about 41%; inconclusive = no clear call, values can overlap the other calls;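 note: 0% = neutral control wells and 100% = reference inhibitor control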
LGR2 antag – blocks bursicon-induced cAMP signaling via Drosophila LGR2 | inhibition, % at 9.99 µM | hit rate 0.35% among 380,000 | HEK293 LGR2, CRE-luciferase, bursicon-stimulated, 4 h;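 active = drop in luminescence signal, shown as inhibition above about 50% in the replicate tests, limit read from the data, passing the limit was not always enough; inconclusive = probably only some replicates passing the limit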;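 note: agonist challenge used bursicon conditioned medium at about half maximal strength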
TWEAK-Fn14 inh – TWEAK-Fn14 signaling inhibition; TWEAK-stimulated Fn14 reporter cells, luciferase luminescence, 8 h; inhibition, % at 10 µM; hit rate 2% among 360,000; AID 1159606; in the data active = inhibition above about 50%
PAX8 inh HTS – PAX8 transcriptional activity inhibition. inhibition, % at 12.6 µM. RMG-I TPO-luciferase reporter, SteadyGlo, 24 h. AID 652154. hit rate 1.2% among 360,000;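 active = mean replicate inhibition at least 60% with every replicate also reaching 60%; inconclusive = only one of the two criteria is met; inactive = mean below 60% and not all replicates reaching 60%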;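 note: luciferase light reporting Pax8 driven TPO promoter activity; plate controls were median of neutral control wells for no effect and mitoxantrone controls for full effect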
TROY signal inh – TROY signaling inhibition | Q293 LMP1-TROYcd NF-kB luciferase reporter, 4 h | inhibition, % at 10 µM | hit rate 0.98% among 360,000 | AID 1347056;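 active = compounds whose plate-normalised and pattern-corrected inhibition of the luciferase reporter signal at the single screening dose is 50% or more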
* = called active by the depositor; ? = inconclusive; / = not tested or not shown; ! = not active in a repeat. A selection: hits, their analogues and other compounds. The true share with any hit is near 3.2%.

SMILES	EWS-Fli block	EBV LMP1 NFkB	LGR2 antag	TWEAK-Fn14 inh	PAX8 inh HTS	TROY signal inh
O=C(Nc1nccs1)c1cc2c(s1)CCCCC2	/	52*	/	100*	/	78*
CCOC(=O)c1cccc(NC(=O)/C=C/c2ccc([N+](=O)[O-])cc2)c1	60*	16	6	79*	7	57*
Cc1ccc(CNC(=O)c2ccc3c(c2)NC(=O)C(N2CCOCC2)S3)cc1 (stereo not given)	4	-15	-6	15	10	2
O=C(COc1ccc2ccccc2c1)NNC(=O)c1cnccn1	/	1	-20	-2	2	8
CCCc1ccc(OC(=O)c2ccc(O)cc2Cl)cc1	-120	-41	-49	40	-231	58*
C=CCOc1ccccc1CN(C(=O)CCl)c1ccc2c(c1)OCO2	59*	1	-15	26	121*	-2
CC(C)c1nnc(NC(=O)CCS(=O)(=O)Cc2ccccc2)s1	-9	6	2	11	-6	-8
C[C@@H]1CN([C@H](C)CO)S(=O)(=O)c2ccc(-c3ccc(F)cc3)cc2O[C@H]1CN(C)C	-7	/	14	/	/	/
C[C@@H]1CCCCO[C@@H](CN(C)C(=O)Nc2ccc(C(F)(F)F)cc2)[C@@H](C)CN([C@H](C)CO)C(=O)c2cc(NS(=O)(=O)c3ccc(Cl)cc3)ccc2O1	-3	/	11	/	82*!	/
CC(=O)N1C[C@H]2[C@@H](c3ccccc31)[C@@H](CO)N2C(=O)CC1CC1	-10	/	-3	/	-17	/
CN1\C(=C/C=C/C=C/C=[N+](C)C)C(C)(C)c2ccccc21	66*	7	/	16	51	5
COc1ccc(CCNC(=O)N2c3ccccc3Sc3ccccc32)cc1	/	14	/	55*	43	45
O=C(O)CCc1ccc(-c2ccc(F)cc2)n1NC(=O)c1ccco1	/	-19	/	-13	/	-4
CCC(C)(C)C1CCc2c(sc(NC(=O)c3ccccc3C(=O)O)c2C#N)C1 (stereo not given)	-6	-8	/	9	-13	72*
Cc1cc(=O)oc2cc(OCC(=O)c3ccccc3)ccc12	-22	8	1	-17	-19	-7
CCC(=O)N1[C@@H](CO)[C@@H](c2ccc(-c3ccccc3)cc2)[C@@H]1CN(C)C(C)=O	-1	/	-1	/	6	/
COc1ccc(C(=O)CC(=O)c2ccccc2O)cc1	-89	-11	-46	-11	-152	-29
C[C@H](NC(=O)c1nc[nH]c1C(=O)N[C@@H](Cc1ccccc1)C(=O)OC(C)(C)C)C(=O)OC(C)(C)C	5	-7	11	4	22	10
O=C(Nc1ccc(N2CCN(C(=O)c3ccccc3)CC2)cc1)c1cc2ccccc2o1	/	15	82*	91*	/	70*
O=C1Nc2ccccc2N(O)N1c1cc(-c2ccccc2Cl)no1	/	17	/	55*	12	1
Cc1noc(C)c1NC(=O)Nc1cccc2c1O[C@H](CN(C)Cc1ccc(Oc3ccccc3)cc1)[C@H](C)CN([C@H](C)CO)C2=O	1	/	-11	/	/	/
COc1ccc(-c2csc3ncnc(N4CCN(c5cccc(OC)c5)CC4)c23)cc1	4	13	-9	54*	/	16
CNC(=O)C[C@H]1CC[C@@H]2[C@H](COc3ccc(NC(=O)c4cnccn4)cc3C(=O)N2C)O1	-6	/	13	/	-27	/
O=C(NCC[C@@H]1CC[C@@H](NS(=O)(=O)Cc2ccccc2)[C@@H](CO)O1)C1CCC1	-1	/	0	/	4	/
CCC(=O)N1[C@H](CO)[C@H]2c3ccccc3N(C(=O)c3cccc(OC)c3)C[C@H]21	-4	/	2	/	1	/
SMILES	EWS-Fli block	EBV LMP1 NFkB	LGR2 antag	TWEAK-Fn14 inh	PAX8 inh HTS	TROY signal inh
COC1(OC)C(/C=C/c2ccc(C)cc2)C(C#N)(C#N)C1(OC)OC (stereo not given)	/	3	/	27	85*	-20
COC(=O)/C=c1\sc2ncnn2c1=O	/	-4	4	74*	/	/
COc1ccc2c3c([nH]c2c1)[C@@H](CO)N(C(=O)Nc1ccccc1F)CC31CCN(C(=O)C2CC2)CC1	15	/	-10	/	-2	/
C[C@@H]1CN([C@@H](C)CO)C(=O)c2c(c3ccccc3n2C)-c2ccccc2CO[C@H]1CN(C)S(=O)(=O)c1ccccc1F	17	/	16	/	84*	/
O=C(Cn1nc(CNc2ccc(Br)cc2)[n+]2c1CCCCC2)c1ccc([N+](=O)[O-])cc1	12	1	/	-4	71*	-12
CN1CCN(C(c2ccc(F)cc2)c2ccc3cccnc3c2O)CC1 (stereo not given)	/	-11	/	-8	/	20
COc1cc(/C=C2\SC(=Nc3ccccc3OC)NC2=O)ccc1O	35	1	6	40	71*	24
COc1ccc(-n2c(-c3ccc(Br)cc3)c[n+]3c2CCC3)cc1	23	26	-25	23	80*	27
COc1ccc(-c2cc(=O)c3ccc(O)cc3o2)cc1	-69	1	-18	0	/	-70
Fc1ccc(-c2cn3ccccc3n2)cc1	-44	-3	-8	35	-112	-1
Cc1ccc([N+](=O)[O-])cc1N(CC(=O)NC1CCCC1)S(C)(=O)=O	-1	-2	-11	-5	5	-7
COc1ccc(-c2cc(NC=O)c3ncc(-c4ccc(C(C)=O)cc4)n3c2)cn1	43	/	5	11	65*	9
C[C@@H]1CCCCO[C@@H](CN(C)S(=O)(=O)c2ccccc2)[C@H](C)CN([C@@H](C)CO)C(=O)c2cc(NC(=O)Nc3ccc(C(F)(F)F)cc3)ccc2O1	1	/	-7	/	75*	/
Cc1ccc(S(=O)(=O)N2CCCCC2CCNC(=O)C(=O)NCc2ccccc2)cc1 (stereo not given)	?	-4	-2	0	53	41
CCCNC(=O)N(C)C[C@@H]1Oc2ncc(C#C[C@@H](C)O)cc2C(=O)N([C@@H](C)CO)C[C@H]1C	-7	/	-7	/	/	/
CCCCC(CCC(=O)O)(C(=O)OCC)c1csc(Nc2ccccc2)n1 (stereo not given)	/	3	/	-5	/	9
N#CC(=C1C=CC(=NO)C(Cl)=C1)c1ccc(Cl)cc1	10	-16	-15	64*	14	27
C#CC(=O)N(c1cc(OC)ccc1OC)C(C(=O)NC1CCCC1)c1cccs1 (stereo not given)	/	73*	/	47	/	13
CC1(C)CC(=O)C2=C(C1)NC1=C(C(=O)c3ccccc31)C2c1ccc(Cl)cc1 (stereo not given)	/	14	17	109*	22	93*
C[C@@H]1CCCCO[C@H](CN(C)Cc2ccc(C(F)(F)F)cc2)[C@H](C)CN([C@H](C)CO)C(=O)c2cc(NS(=O)(=O)c3cccs3)ccc2O1	19	/	4	/	99*	/
CCOc1ccc(-c2onc(C(F)(F)F)c2-c2cscn2)c(O)c1	10	2	10	-2	/	16
CN1C(=O)c2cc(NC(=O)c3ccc(F)cc3)ccc2OC[C@@H]2O[C@H](CC(=O)NCC3CC3)CC[C@H]21	1	/	-12	/	11	/

High-throughput results: PubChem, several laboratories
